# Screens deposited in PubChem BioAssay by National Center for Advancing Translational Sciences (NCATS).
# Hits are enriched below; roughly 7.3% of the tested compounds scored in any of these assays.
# SMN2 splice up: SMN2 splice variant enhancement. HEK293 SMN2-luciferase splicing reporter, luminescence, 30-36 h. Potency, µM (doses to about 46.1 µM), for inactives: at the top dose activity change, positive = activation, hits mostly activators. actives 2.8% (n = 210,000). AID 1458; also: % of control where 0% means no effect; nearly all actives have a fitted effect of over 55% in size
#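 HEK293 cells carry an SMN2 minigene-luciferase reporter in which exon 7 inclusion puts luciferase in frame. Cells were seeded at 2000 cells/well, attached for 10-12 hours, then exposed to compounds for 30-36 hours at 37C before ONE-Glo luminescence.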
# FLuc counter: inhibits or activates purified firefly luciferase, miR-21 counter-screen | purified FLuc, Km substrates, luminescence inhibition | Potency, µM (doses to about 57.5 µM), for the others: top-dose activity change, negative = inhibition, hits mostly inhibitors | actives 6.9% (n = 360,000);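 also: plate controls were vehicle for no effect and reference inhibitor for full effect; nearly all actives have a fitted effect of over 55% in size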
# Target sequence (P08659 whole entry, looked up): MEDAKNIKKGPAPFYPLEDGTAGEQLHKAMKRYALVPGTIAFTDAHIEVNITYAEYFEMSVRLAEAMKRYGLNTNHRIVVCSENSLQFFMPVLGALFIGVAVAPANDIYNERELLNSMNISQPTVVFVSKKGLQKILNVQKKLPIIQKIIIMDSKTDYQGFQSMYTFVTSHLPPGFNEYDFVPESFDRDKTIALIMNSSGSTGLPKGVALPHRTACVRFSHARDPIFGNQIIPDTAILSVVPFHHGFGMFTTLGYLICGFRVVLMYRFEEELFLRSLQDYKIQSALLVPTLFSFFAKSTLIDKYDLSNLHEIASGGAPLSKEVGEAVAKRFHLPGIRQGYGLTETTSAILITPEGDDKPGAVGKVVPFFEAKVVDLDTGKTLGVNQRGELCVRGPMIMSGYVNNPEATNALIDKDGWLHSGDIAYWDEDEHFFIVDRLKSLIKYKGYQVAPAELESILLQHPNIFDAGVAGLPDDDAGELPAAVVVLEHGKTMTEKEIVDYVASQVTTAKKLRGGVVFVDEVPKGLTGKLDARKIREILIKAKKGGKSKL
#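 Purified P. pyralis luciferase (10nM final) with 10uM D-luciferin and 10uM ATP (Km levels) in 50mM Tris acetate pH 7.5, 10mM Mg acetate, 0.01% Tween-20, 0.05% BSA; qHTS 6-point titration, ~60 µM downward; luminescence read.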
# ELG1 genotoxic: genotoxicity induction in ELG1-luciferase HEK293T cells. Potency, µM (series often up to 46 µM), for inactives: at the highest dose activity change, positive = activation, actives largely listed as activators. AID 504466. HEK293T ELG1-luciferase reporter, luminescence, 16 h. actives 1.3% (n = 330,000); also: % of control where 0% means no effect; nearly all actives have a fitted effect of over 60% in size
#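 HEK293T cells expressing luciferase-tagged ELG1 were exposed to compound or DMSO vehicle for 16 hr at 37 °C and 5% CO2. Luciferase activity was then measured with ONE-Glo after 30 min at room temperature.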
# uPA generation: inhibitors of cell surface uPA generation. actives 0.31% (n = 330,000). Potency, µM (top dose mostly 38.3 µM), for inactives: top-dose activity change, negative = inhibition, actives largely listed as inhibitors. cell surface uPA generation assay, qHTS; active = well fitted inhibition curve with a large enough effect; inconclusive = small, poorly fitted or top-dose-only effect; inactive = no such curve, though single readings can be large or run the other way; tested in mouse RAW 264.7 cells; also: % is scaled to controls: 0 for no effect and ±100 for the full control effect; nearly all actives have a fitted effect of over 55% in size
# NPC1 promoter act: activates the NPC1 promoter. Potency, µM (series often up to 9.22 µM), inactives show top-dose activation, hits mostly activators. actives 2.4% (n = 320,000). Huh7 NPC1 promoter luciferase reporter, 24 h; also: % of control where 0% means no effect; nearly all actives have a fitted effect of over 60% in size
#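 Cells: Huh7 expressing luciferase under the NPC1 promoter, 1500/well. Seeded 2 h, compound added, incubated 24 h at 37 °C. Luciferase reagent, 10 min ambient, then luminescence.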
# Rab9 prom act: activates the Rab9 promoter; Potency, µM (titrated, usually from 9.22 µM), for inactives: at the highest dose activation, negative = inhibition, hits mostly activators; AID 485297; Huh7 Rab9 promoter-luciferase reporter, luminescence, 24 h; actives 2.8% (n = 320,000); also: % of control where 0% means no effect; nearly all actives have a fitted effect of over 60% in size
#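 Cell-based reporter: Huh7 stable for Rab9 promoter-driven luciferase, plated in reduced-serum medium with 10% FBS at 1500 cells/well, compound-treated 24 h at 37 °C, luminescence read after 10 min reagent.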
# An asterisk follows results filed as active; ? = inconclusive; · = no result given; [ ] = dose if it differs, or a comment. Unless noted, calls follow the shape of the dose curve; as a rule, active = well fitted curve in the direction sought with a large enough effect; inconclusive = small, poorly fitted or top-dose-only effect, or another doubt; inactive = no such curve, though single readings can be large; an effect the other way counts as inactive or inconclusive. Potency is read from the fitted curve at half-maximal effect.
SMILES,SMN2 splice up,FLuc counter,ELG1 genotoxic,uPA generation,NPC1 promoter act,Rab9 prom act
COc1ccc2c(C)c(CCC(=O)NCc3ccc(Cl)cc3)c(=O)oc2c1C,8%,-4%,·,·,·,·
Cc1ccc(C)c(OCC(=O)Nc2cccc(C(=O)O)c2)c1C,13µM*,11µM*,?,0%,?,?
O=S(=O)(Nc1cccc(-c2ccc3nncn3n2)c1)c1cccs1,?,-8%,?,-3%,-1%,3%
O=C(CSc1nc(-c2ccccc2)c2ccccc2n1)Nc1ccc(F)cc1,14%,-2%,·,·,·,·
CC(C)N(C(=O)Cn1cc(S(=O)(=O)Cc2ccc(C(F)(F)F)cc2)c2ccccc21)C(C)C,·,5%,·,·,·,·
CCCCCc1nn2cc(-c3ccccc3)nc2s1,7.1µM*,0.43µM*,·,·,·,·
CCOC(=O)N1CCC(N2Cc3cccc(C(=O)Nc4ccc(OC)c(OC)c4)c3C2=O)CC1,-1%,15µM*,-12%,-1%,8%,5%
CC(=O)N1CCC2(CC1)CN(c1ccccn1)C2,-4%,·,·,·,·,·
COc1ccc(NC(=O)Cc2nnc(SCC(=O)Nc3ccccc3)n2C)cc1,·,17µM*,2%,2%,3%,6%
CCOC(=O)c1ccc(S(=O)(=O)NNC(=O)c2cccc(N(C)C)c2)cc1,15%,19µM*,0%,-6%,5%,18%
CCc1[nH]nc(C(=O)N2CCCC(Nc3cccc(F)c3)C2)c1C (stereo not given),·,-13%,?,9%,0%,3%
Cc1ccc(C(=O)CC2(O)C(=O)N(Cc3ccccc3)c3ccccc32)o1 (stereo not given),11µM*,7%,0%,-1%,-2%,-2%
Cc1ccc(NC(=O)Nc2cccn(Cc3c(F)cccc3Cl)c2=O)cc1,-5%,7.6µM*,7%,-13%,19%,19%
CCCCc1ccc(NC(=O)OC)cc1,-13%,17µM*,8%,4%,13%,15%
CCOC(=O)CCN(c1ccccc1)S(=O)(=O)c1ccc(-c2ccc(=O)[nH]n2)s1,·,1%,4%,0%,1%,-4%
CCN(CC)CCCNC(=O)CN1N=C(c2ccccc2)CCC1=O,·,-3%,·,·,·,·
CCOc1ccc(-c2ccc(SCC(=O)Nc3nnc(C)s3)nn2)cc1,?,0.3µM*,0%,-5%,?,?
COc1cc(O)oc1C=Nc1ccc(Oc2ccccc2)cc1,-23%,15µM*,16%,0%,?,?
CCC(Sc1nnnn1C)C(=O)Nc1ccc(C(C)=O)cc1 (stereo not given),?,?,18µM*,0%,23%,?
CCOc1ccc(-c2nnc(SCc3nnc(-c4ccccc4)o3)n2-c2ccccc2F)cc1,-20%,27µM*,3%,-4%,11%,12%
COc1cccc(/C=N/Nc2nn3cnnc3c3ccccc23)c1O,-19%,-6%,0%,-9%,-16%,-22%
COc1ccc2c(c1)c1c(c(=O)n(-c3ccc(F)c(Cl)c3)c(=O)n1CC(N)=O)n2C,·,-1%,·,·,·,·
CN=c1scc(-c2ccco2)n1/N=C/c1ccc(O)c(O)c1,7.9µM*,0.67µM*,?,-16%,-15%,-25%
CCOc1ccc(NC(=O)CCC(=O)NNS(=O)(=O)c2ccccc2[N+](=O)[O-])cc1,·,-7%,-1%,6%,-3%,-2%
CCOC(=O)c1nn(-c2ccc(Cl)cc2)cc1O,·,11µM*,?,-14%,?,?
SMILES,SMN2 splice up,FLuc counter,ELG1 genotoxic,uPA generation,NPC1 promoter act,Rab9 prom act
CC(=O)c1ccc(NC(=O)COC(=O)c2ccccc2N=Nc2ccc(N(C)C)cc2)cc1,?,5.4µM*,-3%,-12%,1%,12%
COc1cc(NC(=O)CN2C(=O)C(c3ccc(C)cc3)=NC23CCCCC3)cc(OC)c1,8%,-1%,·,·,·,·
Cc1ccc(CN(C)C(=O)c2ccc3c(c2)NC(=O)CS3)o1,·,1%,-3%,-4%,2%,-10%
Cc1cc(=O)[nH]c(SCC(=O)N2CCN(C(=O)c3ccco3)CC2)n1,·,·,-1%,11%,·,·
O=C(NCC1CCN(Cc2ccc(F)cc2)CC1)c1cc2ccc3cccnc3c2[nH]1,·,-5%,·,·,·,·
O=C1OC(Nc2nc3ccccc3s2)c2ccccc21 (stereo not given),-16%,11µM*,0%,3%,-4%,7%
CSC(N)=NCCCC(N)C(=O)O (stereo not given),-3%,·,·,·,·,·
COc1ccc(Cl)cc1-n1c(C)ccc1C,29%,2%,15%,-2%,-2%,2%
Cc1nc(-c2ccccc2)sc1C(=O)/C=C/c1ccc(Cl)cc1,-24%,-16%,-7%,-6%,-3%,0%
CCCCCCCCCC[n+]1cccc2c3ccccc3ccc21,-69%,-2%,-6%,0.71µM*,-46%,-37%
COc1ccc2cc(S(=O)(=O)c3ccccc3F)c(=O)oc2c1,-10%,0%,·,·,·,·
CCSc1nnc(-c2ccc(Cl)cc2Cl)o1,?,9.5µM*,4.1µM*,·,2.5µM*,?
Cc1cnc2c(c1SCC(=O)NCc1ccccc1Cl)c(=O)n(C)c(=O)n2C,·,-11%,·,·,·,·
Cc1ccc(OCC(=O)Nc2ccc(F)cc2)c([N+](=O)[O-])n1,13µM*,12µM*,?,-4%,?,3.5µM*
Cc1ccc2nc(NC(=S)NC(=O)c3cccs3)sc2c1,?,1.1µM*,?,-3%,3.5µM*,1.1µM*
Cc1ccc(OCC(=O)Nc2cc(NC(=O)COc3ccc(C)c(C)c3)cc(C(=O)O)c2)cc1C,·,?,10%,6%,-7%,1%
O=C(Nc1ccc(N2CCCC2)cc1)c1cc2ccccc2o1,·,3µM*,?,?,3.5µM*,2µM*
Oc1ccccc1-c1cc(-c2ccc(F)cc2)n[nH]1,·,3.4µM*,5.8µM*,7%,?,7%
COc1ccc(NC(=O)c2ccc3c(c2)n(C)c(=O)n3C)cc1,?,?,?,?,-5%,-11%
O=C(NC1CCCCC1)c1ccc2c(c1)OCO2,·,?,?,-4%,?,?
CCCCNc1nc2cccnc2s1,·,?,12%,5%,?,25%
COc1cc(N=Nc2ccccc2C(=O)O)ccc1O,·,?,1%,0%,0%,-10%
Cc1ccc(OCCCn2c(CO)nc3ccccc32)cc1,?,-2%[2.3 µM],10%,-9%,18%,?
C/C(=C\C(=O)c1ccc(C)cc1)Nc1cccc(O)c1,?,0.85µM*,?,?,2.8µM*,0.63µM*
CCC(=O)NC(c1ccc(OC)cc1)c1c(O)ccc2ccccc12 (stereo not given),-16%,1%,1%,5.6µM*,-30%,-26%
O=C(O)c1cc(-c2ccccc2)nc2ccccc12,-20%,24µM*,3%,-24%,1%,1%
CCN1CCN(c2ncc3c(n2)CCN(Cc2sccc2C)C3)CC1,·,-1%,·,·,·,·
